This is one part of a sample in which hits are shown more often than they occur.
IDE exosite inh = exo-site inhibitors of human insulin-degrading enzyme. purified IDE, FL-6b probe fluorescence polarization; stronger effect = lower value. z-score at 20 µM. 6.3% of 17,000 active. AID 1259349;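 active means z-score of -3 or lower, meaning strong loss of probe binding signal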;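 further: His-tagged human IDE residues 42-1019 made in E. coli with 30 nM FL-6b probe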
Starred values were filed as active, the others as inactive.

SMILES	IDE exosite inh
O=C(c1cccnc1)N1CCCCN2[C@H](C1)[C@H](c1ccc(C#Cc3cccnc3)cc1)[C@@H]2CO	-1.5
COc1ccc2c3c([nH]c2c1)[C@@H](CO)N(C(=O)Nc1ccc(F)cc1)CC31CCN(C(=O)Cc2ccncc2)CC1	-0.84
COc1ccc(-c2ccc([C@@H]3[C@H](CO)N4C(=O)CN(C(=O)c5cccnc5)C[C@@H]34)cc2)cc1	-1.5
Cc1cccc(-c2ccc([C@@H]3[C@H]4CN(C(=O)c5cccnc5)CC(=O)N4[C@H]3CO)cc2)c1	-18*
C[C@@H]1CN([C@H](C)CO)C(=O)c2cc(C#Cc3ccccc3)cnc2O[C@@H]1CN(C)C(=O)c1ccccc1	-1.8
C[C@@H]1CN([C@H](C)CO)C(=O)c2cc(N(C)C)ccc2O[C@H]1CN(C)Cc1ccc(Oc2ccccc2)cc1	-0.23
COc1ccccc1NC(=O)N1CC(=O)N2[C@H](CO)[C@H](c3ccc(-c4cccc(C)c4)cc3)[C@@H]2C1	-3.7*
COc1cccc(C#Cc2ccc([C@H]3[C@@H](CO)N4C(=O)CN(C(=O)Cc5ccccc5)C[C@H]34)cc2)c1	-4.6*
OC[C@H]1N[C@@H](CNCC2CCC2)[C@@H]1c1ccc(C2=CCCCC2)cc1	-0.19
O=C1CN(S(=O)(=O)Cc2ccccc2)C[C@H]2[C@@H](c3ccc(C#Cc4cccnc4)cc3)[C@@H](CO)N12	-5.8*
CCC(=O)N1CCCCN2[C@H](CO)[C@@H](c3ccc(C#Cc4ccccc4F)cc3)[C@H]2C1	1.8
O=C(c1ccc(F)cc1)N1CCCCN2[C@@H](CO)[C@@H](c3ccc(C#CC4(O)CCCC4)cc3)[C@@H]2C1	1.8
O=C(c1ccncc1)N1CC(=O)N2[C@@H](CO)[C@H](c3ccc(/C=C/c4ccccc4)cc3)[C@@H]2C1	-16*
CCCNC(=O)N1C[C@@H]2N[C@H](C1)C2c1ccc(-c2cccnc2)cc1 (stereo not given in full)	1.8
O=C1CN(S(=O)(=O)Cc2ccccc2)C[C@@H]2[C@@H](c3ccc(C#Cc4cccnc4)cc3)[C@H](CO)N12	-1.8
COc1cccc(C(=O)Nc2ccc3c(c2)C(=O)N(C)[C@H]2CC[C@@H](CC(=O)N[C@@H](C)c4ccccc4)O[C@H]2CO3)c1	-3.3*
CCCNC(=O)N1CC(=O)N2[C@H](CO)[C@@H](c3ccc(C#Cc4ccc(F)cc4)cc3)[C@H]2C1	3.1
CCS(=O)(=O)N1CCC2(CC1)CN(C(=O)c1cccc(F)c1)[C@H](CO)c1c2c2ccc(OC)cc2n1C	0.66
COc1cccc(S(=O)(=O)N2[C@@H]3CNC[C@H]2C3c2ccc(-c3cccc(C)c3)cc2)c1 (stereo not given in full)	-1.5
C[C@H](CO)N1C[C@H](C)[C@H](CN(C)C(=O)c2cnccn2)Oc2cc(C#CCC3CCCC3)ccc2S1(=O)=O	0.17
COc1ccc(-c2cn(CC[C@H]3CC[C@H](NC(=O)c4cnccn4)[C@H](CO)O3)nn2)cc1	0.18
C[C@@H]1CCCCO[C@@H](CN(C)C(=O)CCC(F)(F)F)[C@H](C)CN([C@H](C)CO)C(=O)c2cc(NC(=O)C3CCCCC3)ccc2O1	-0.27
O=C(Nc1ccccc1)N1CCCCN2[C@H](C1)[C@@H](c1ccc(C#Cc3ccccc3)cc1)[C@@H]2CO	0.19
COc1ccccc1NC(=O)N1CCCCN2[C@H](CO)[C@@H](c3ccc(-c4cccc(C)c4)cc3)[C@@H]2C1	-2.8
O=C(c1cccnc1)N1CC(=O)N2[C@H](C1)[C@@H](c1ccc(C#CCC3CCCC3)cc1)[C@@H]2CO	4.9
SMILES	IDE exosite inh
CO[C@@H](CN(C)C(=O)c1ccc2c(c1)OCO2)[C@@H](C)CN([C@H](C)CO)S(=O)(=O)c1ccc(Cl)cc1	-0.42
C/C=C/c1ccccc1[C@@H]1[C@@H](C#N)N(C(C)=O)[C@H]1CO	-1.1
O=C(Nc1ccccc1F)N1CCCCN2[C@H](C1)[C@H](c1ccc(-c3cccnc3)cc1)[C@@H]2CO	0.34
C/C=C/c1ccc([C@@H]2[C@H](CO)N3CCCCN(C(=O)CN(C)C)C[C@@H]23)cc1	3.9
O=C(Nc1cccc(F)c1)N1CC(=O)N2[C@H](CO)[C@H](c3ccc(-c4cccc(F)c4)cc3)[C@@H]2C1	0.94
OC[C@@H]1[C@@H](c2ccc(C#Cc3ccccc3F)cc2)[C@@H]2CN(CC3CCOCC3)CCCCN12	-0.38
O=C(Cc1ccccn1)N1CC(=O)N2[C@H](CO)[C@@H](c3ccc(-c4ccc(F)cc4)cc3)[C@@H]2C1	2.1
CCC(=O)N1[C@H](CNC(=O)COC)[C@@H](c2ccc(-c3ccccc3)cc2)[C@@H]1CO	-3.5*
CO[C@H]1CC[C@H]2CCOc3c(C#N)cccc3C(=O)N(C)CCCC(=O)N(C)C[C@@H]1O2	-0.19
O=C(CC1CC1)N1CC(=O)N2[C@H](CO)[C@@H](c3ccc(C#Cc4ccccc4)cc3)[C@H]2C1	-6.4*
COc1cccc(-c2ccc(C3[C@@H]4CN(C(=O)Nc5ccccc5F)C[C@H]3N4)cc2)c1 (stereo not given in full)	-1.2
CC(=O)NC[C@@H]1[C@H](c2ccc(-c3cccnc3)cc2)[C@H](CO)N1C(=O)C1CC1	1.3
OC[C@@H]1[C@@H](c2ccc(-c3ccccc3)cc2)[C@@H]2CN(Cc3ccccn3)CCCCN12	-2.9
O=C1CN(S(=O)(=O)Cc2ccccc2)C[C@H]2[C@H](c3ccc(C#Cc4cccc(F)c4)cc3)[C@@H](CO)N12	3.8

High-throughput results (PubChem BioAssay)
